Shown are actives, neighbours in structure and some others; about 21% of the full set was active somewhere.
Pf growth 48h: Primary qHTS for delayed death inhibitors of the malarial parasite plastid, 48 hour incubation. P. falciparum luciferase growth in erythrocytes, 48 h. Potency, µM (top dose mostly 28.7 µM), without a hit: at the top dose activity change, negative = inhibition, most hits filed as inhibitors. actives 5.9% (n = 310,000). AID 504832, 2011; also: potency is read from the fitted curve at half-maximal effect; % is scaled to controls: 0 for no effect and ±100 for the full control effect
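Luminescence readout; reporter = integrated firefly luciferase in P. falciparum. RBC culture at 2% hematocrit, 0.1% parasitemia final, 37 C/5% CO2; decreased signal taken as growth inhibition.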
Shiga inhibitor: A qHTS for Small Molecule Inhibitors of Shiga Toxin; Vero cells, Shiga toxin protein synthesis inhibition reporter; inhibition, % at 38.7 µM; actives 9.2% (n = 290,000); AID 2315, 2010; in the data active = inhibition mostly above about 28%, no sharp cut-off; inactive = mostly below about 43%; also: 0% is about no effect
Pf growth 96h: Primary qHTS for delayed death inhibitors of the malarial parasite plastid, 96 hour incubation; P. falciparum luciferase reporter growth, 96 h; Potency, µM (series often up to 28.7 µM), inactives show at the top dose activity change, negative = inhibition, actives largely listed as inhibitors; actives 6.9% (n = 320,000); AID 504834, 2011; also: potency is read from the fitted curve at half-maximal effect; % is scaled to controls: 0 for no effect and ±100 for the full control effect
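Plates of compound plus infected erythrocytes (2% hematocrit, 0.05% parasitemia final) incubate 96 hours, 37 C, 5% CO2. Detection reagent added; reduced luminescence from the parasites' luciferase reporter flags inhibition.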
CHX counter: Cycloheximide Counterscreen for Small Molecule Inhibitors of Shiga Toxin | cell reporter, cycloheximide protein synthesis inhibition counterscreen | max response, % | actives 12% (n = 300,000) | AID 2314, 2010; in the data active = max response mostly above about 13%, no sharp cut-off; inactive = mostly below about 14%; also: read at 38.3 µM for the half of the compounds with a filed dose; 0% is about no effect
An asterisk follows results filed as active. Unless noted, calls follow the shape of the dose curve; as a rule, active = well fitted inhibition curve with a large enough effect; inconclusive = small, poorly fitted or top-dose-only effect, or another doubt; inactive = no such curve, though single readings can be large or run the other way.

For CCOC(=O)c1c(NC(=O)CSc2ncccn2)sc2c1CC(C)(C)NC2(C)C the results were Pf growth 48h 15µM*, Shiga inhibitor -10, Pf growth 96h 9.3µM* and CHX counter -2.
Screening COc1ccc(/C=C2\C(=O)NC(=S)N2C(=O)c2ccc(C)cc2)cc1 returned Pf growth 48h 35%, Shiga inhibitor 59*, Pf growth 96h 7.4µM* and CHX counter 35*.
Screening CCc1ccc(/C(C)=N/NS(=O)(=O)c2ccc(OC)cc2)s1 returned Pf growth 48h 30%, Shiga inhibitor -9, Pf growth 96h 33% and CHX counter -2.
Cc1oc(C(=O)O)cc1COc1cccc2ccccc12 was read as Pf growth 48h 5%, Shiga inhibitor -4, Pf growth 96h 2.3µM* and CHX counter -2.
For CC(C)CCNC(=O)c1onc(CSc2ccc(F)c(F)c2)c1C(=O)NCCC(C)C the results were Pf growth 48h 12µM*, Shiga inhibitor 2, Pf growth 96h 10µM* and CHX counter -3.
`CCS(=O)(=O)C1=NN2C(=N)/C(=C\c3ccc(OS(=O)(=O)c4ccccc4)c(OC)c3)C(=O)N=C2S1` gave Pf growth 48h inconclusive, Shiga inhibitor 8, Pf growth 96h 9.3µM* and CHX counter 11.
O=C(CCC(=O)c1cccs1)Nc1ccccc1F was read as Pf growth 48h 61%, Shiga inhibitor 37, Pf growth 96h -6% and CHX counter 16*.
Screening CCC1CN(C(=O)N2CCC(C(=O)Nc3ccccc3OC)CC2)c2ccccc2O1 (stereo not drawn) returned Pf growth 48h inconclusive, Shiga inhibitor -4, Pf growth 96h inconclusive and CHX counter -9.
`Nc1ccc(C#Cc2ccccc2)cc1` gave Pf growth 48h 127%, Shiga inhibitor 64*, Pf growth 96h 229% and CHX counter 41*.
Screening CCOc1ccc(S(=O)(=O)N2CCCC(C(=O)Nc3ccccc3)C2)cc1 (stereo not drawn) returned Pf growth 48h -24%, Shiga inhibitor 29, Pf growth 96h 50% and CHX counter 2.
`C=CCNC(=S)/N=c1/ccccn1C` gave Pf growth 48h 4%, Shiga inhibitor -7, Pf growth 96h inconclusive and CHX counter 1.
`Cc1ccc(C(=O)Nc2ccc3ncccc3c2)cc1` gave Pf growth 48h 18%, Shiga inhibitor 19, Pf growth 96h 10% and CHX counter 14*.
Cc1ccc(F)cc1CNC(=O)C1CCC(=O)N(CCc2ccccc2)C1 (stereo not drawn) was read as Pf growth 48h 17%, Shiga inhibitor 13, Pf growth 96h 47% and CHX counter 9.
For COc1cc(Br)c(C(=O)c2nccc3cc(OC)c(OC)cc23)cc1OC the results were Pf growth 48h 6.6µM*, Shiga inhibitor -12, Pf growth 96h 8% and CHX counter -4.
Cc1ccc(OCC(=O)Nc2ccc3c(c2)OCO3)cc1C was read as Pf growth 48h 19%, Shiga inhibitor 29*, Pf growth 96h inconclusive and CHX counter 25*.
CC(C)(C)c1ncc(S(=O)(=O)c2ccc(C(F)(F)F)cn2)c(N)n1 was read as Pf growth 48h inconclusive, Shiga inhibitor 7, Pf growth 96h -2% and CHX counter 1.
For CCOC(=O)C1CCN(C(=O)C2COc3ccccc3O2)CC1 (stereo not drawn) the results were Pf growth 48h 5%, Shiga inhibitor 39, Pf growth 96h 16% and CHX counter 7.
O=[N+]([O-])c1cc(S(=O)(=O)N2CCCCC2)ccc1NCCCN1CCOCC1 was read as Pf growth 48h inconclusive, Shiga inhibitor 42*, Pf growth 96h 1.5µM* and CHX counter 43.
For COc1ccc(C(C)=O)cc1Cn1nnc(-c2ccccc2Br)n1 the results were Pf growth 48h 25%, Shiga inhibitor 3, Pf growth 96h -2% and CHX counter 1.
Screening Cn1cnnc1Sc1cc(N2CCN(S(=O)(=O)c3ccc4ccccc4c3)CC2)ccc1[N+](=O)[O-] returned Pf growth 48h inconclusive, Shiga inhibitor 26, Pf growth 96h -17% and CHX counter 11*.
COc1ccccc1CN1CC(C(=O)NCc2cc(F)ccc2C)CCC1=O (stereo not drawn) was read as Pf growth 48h inconclusive, Shiga inhibitor 40*, Pf growth 96h inconclusive and CHX counter 32*.
`COc1ccc(-c2cccc(C(=O)NCC(=O)O)c2)cc1` gave Shiga inhibitor 35*, Pf growth 96h 6% and CHX counter 23*.
O=C(Nc1ccccc1C(=O)N1CCCCC1)NC1CCCCC1 was read as Pf growth 48h -3%, Shiga inhibitor -13, Pf growth 96h -5% and CHX counter -2.
`CCOC(=O)CSc1nc2cc(C(=O)NCc3ccco3)ccc2c(=O)n1C1CCCCC1` gave Pf growth 48h 5.9µM*, Shiga inhibitor -13, Pf growth 96h -2% and CHX counter -2.
CCC(C)C(NC(=O)CCC(=O)OCC(=O)[C@@]1(O)CCC2[C@@H]3CCC4=CC(=O)C=C[C@]4(C)C3[C@@H](O)C[C@@]21C)C(=O)O (stereo partly drawn) was read as Pf growth 48h 3.7µM*, Shiga inhibitor 1, Pf growth 96h inconclusive and CHX counter 2.
O=C(COc1cc(F)ccc1[N+](=O)[O-])Nc1ccc2c(c1)OCO2 was read as Pf growth 48h 90% and Pf growth 96h 83%.
COc1ccc2oc(C(=O)OCC(=O)N(C)C3CCCCC3)c(C)c2c1 was read as Pf growth 48h 9% and Pf growth 96h 2%.
Screening CCC(=O)c1ccc(OCC(=O)OCC(=O)N2c3ccccc3CC2C)cc1 (stereo not drawn) returned Pf growth 48h 0% and Pf growth 96h 3%.
`CCN(CC)CCn1c(NCc2nc3ccccc3n2Cc2ccccc2)nc2ccccc21` gave Shiga inhibitor -9, Pf growth 96h 3.7µM* and CHX counter -4.
`COc1cc(/C=N/NC(=O)c2cc(-c3ccccc3)nc3ccccc23)cc(OC)c1O` gave Pf growth 48h 54%, Pf growth 96h inconclusive and CHX counter 2.
For CC1(C)CC(=O)C(C(N)=NC(=O)c2ccccc2)=C(O)C1 the results were Pf growth 48h 27%, Shiga inhibitor 70*, Pf growth 96h 46% and CHX counter 39*.
CC1CCN(c2ccc(NC(=S)NC(=O)c3ccco3)cc2)CC1 was read as Pf growth 48h inconclusive, Shiga inhibitor 72*, Pf growth 96h inconclusive and CHX counter 19*.
Screening O=C(COC(=O)C1=Cc2ccccc2OC1)NCc1ccccc1 returned Pf growth 48h 0% and Pf growth 96h inconclusive.
`O=C(COC(=O)CN1C(=O)C2CCCCC2C1=O)NNC(=O)c1ccc(Cl)cc1` (stereo not drawn) gave Pf growth 48h inconclusive and Pf growth 96h 0%.
For Cc1cc(C(=O)CSc2nnc(-c3ccncc3)n2-c2ccccc2)c(C)n1C the results were Pf growth 48h 15µM*, Shiga inhibitor -14, Pf growth 96h 17µM* and CHX counter -1.

Assay outcomes (PubChem)
